Reference: the supplement of paper PMC6555819

Legend:
Assay in all cases: PBM binding z-score (relative to random genomic background probes); higher = stronger binding; sequences stand for … in GC…GCGATTGACAGCGTAGAATGAAGG
[1] = test system: FXR:RXRa (NR concentration 270 nM, RXRa partner concentration 90 nM)
How it was run: (§1)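 On custom Agilent 4×180K arrays, double-stranded probes with 34-nt variable regions carried direct-repeat seeds, single-nucleotide variants, half-site ablations or random human genomic background. Ligand-free nuclear receptor dimers were applied for 1 h, and binding was read with antibodies against each partner (one per run). Binding z-scores come from regression-normalized fluorescence, with the random background probes as reference.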

[2] = test system: LXRa:RXRa (NR concentration 270 nM, RXRa partner concentration 90 nM)
How it was run: as §1

[3] = test system: LXRa homodimer (NR concentration 270 nM)
How it was run: as §1

[4] = test system: LXRb:RXRa (NR concentration 270 nM, RXRa partner concentration 90 nM)
How it was run: as §1

[5] = test system: LXRb homodimer (NR concentration 270 nM)
How it was run: as §1

[6] = test system: PPARa:RXRa (NR concentration 270 nM, RXRa partner concentration 90 nM)
How it was run: as §1

[7] = test system: PPARg:RXRa (NR concentration 180 nM, RXRa partner concentration 90 nM)
How it was run: as §1

[8] = test system: PPARg:RXRa 270nM:90nM, anti-RXR (NR concentration 270 nM, RXRa partner concentration 90 nM)
How it was run: as §1

[9] = test system: PPARg:RXRa 30nM:10nM, anti-RXR (NR concentration 30 nM, RXRa partner concentration 10 nM)
How it was run: as §1

[10] = test system: PPARg:RXRa 90nM:30nM, anti-RXR (NR concentration 90 nM, RXRa partner concentration 30 nM)
How it was run: as §1

Sequence	PBM binding z-score [1]	PBM binding z-score [2]	PBM binding z-score [3]	PBM binding z-score [4]	PBM binding z-score [5]	PBM binding z-score [6]	PBM binding z-score [7]	PBM binding z-score [8]	PBM binding z-score [9]	PBM binding z-score [10]
CCTCTGAGGACAGAAGGTCAGAGCTGTCCGCTTT	2.01	1.73	0.0206	1.25	-0.446	2.02	0.0496	1.3	-0.534	0.582
ATATGTATGTTATCGGGTCATTCAGTTTGCGCAT	1.97	2.23	0.86	2.38	1.09	3.32	2.67	2.71	0.938	2.09
CAGCCGAGGTCAGGGCCAGTATAGGAGGAACGTT	6.57	3.98	-0.152	3.28	-0.519	5.6	5.04	4.49	1.2	3.28
ATACCAAGGTGATCGTGAGGTCATTGATACTAAC	4.13	4.22	4.81	3.53	0.748	3.62	1.7	1.98	0.601	1.25
CCGACTGGGGCAAAAAGGTTACCATACCATCCGG	0.468	0.384	-0.0503	1.14	-0.735	2.38	1.48	1.95	0.214	1.25
CAAACAGGGTCAGCTAGGCCAGAGTAGGGACGGC	4.65	2.73	-0.316	2.21	0.0212	4.47	3.5	3.57	0.838	2.35
GATACAGGGTCAGCTAGAGCCCAGAGTATGGAAA	4.49	2.36	-0.499	2.18	-0.471	4.59	3.94	3.29	0.917	2.03
AGAACGAGGGCAATGAGTTGATACCACGGGTGGC	0.296	0.211	-0.493	-0.174	-0.279	1.36	1.5	0.94	-0.0193	0.369
CCTACTGGGCCATTCAGAGATCATTGATCATATG	-0.238	-0.231	-0.224	-0.409	-0.653	0.219	0.557	0.204	-0.621	-0.372
GCTCGGAGGACACGGTCAGAGCTTTGTCCGTAGA	-0.337	-0.705	-0.568	-0.918	-1.3	-0.523	-0.859	-0.893	-1.3	-1.06
GATACAGGGTCAGCTAGAGGCAAGAGTATGGAAA	4.32	2.35	-0.297	2.33	-0.0863	4.69	3.78	3.19	0.625	1.71
TCGAGTAGGTTAGGAGCATTCAGAATGGCGTCGA	-0.126	-0.0909	-0.756	-0.438	-1.39	0.24	0.0725	0.668	0.928	0.741
CCGGCTGGGGCATAAGGTTACCATAAGCCAGCCC	-0.0908	1.73	-0.45	0.426	-1.54	1.11	0.631	1.5	-0.332	0.706
AGTCGAAGTTCACTAGGTAACGTAAGATTCAGCT	1.2	1.74	0.29	1.03	-0.107	2.81	3.18	3.43	0.891	2.44
TCTATTAGTTGAAGGACAACCGACGAGTCCGTTT	0.875	0.862	0.762	0.67	0.653	0.754	0.353	2.04	4.25	3.08
AGAATGAGGTTATACGTAGATAAGGGAAGAAAGT	2.05	1.86	-0.00161	1.56	0.00672	3.3	2.47	2.07	1.02	1.67
TAGCCTAGGTCATGCAGGGGCCAGTATAGAAAGC	3.95	3.15	-0.0993	2.24	-0.427	3.56	2.28	2.44	0.917	1.5
GTACCAAGGTGAATAGGTCTTTGATGAGTAGGCG	0.444	0.341	-0.168	0.148	-0.363	1.23	0.96	1.11	0.335	0.823
TCTCGGAGGACACGAAGGCCAGAGCTTTCCAGAG	0.413	-0.099	-0.863	-0.477	-0.953	0.156	-0.048	0.609	1.81	1.36
TCGAGTAGGTTAGTCGGAGCATTCAGCCAACATA	-0.453	-0.512	-0.667	-0.741	-1.46	0.0631	-0.127	0.379	0.624	0.538
CAAACTAGGTCAAGAGGTCAGAGTCCGCTTCCCG	5.85	5.23	3.2	4.21	0.8	6.08	9.79	7.9	6.89	8.32
ACTATTAGTTGAGACGAGGGCAGCCGATAGGTTG	0.474	-0.24	-0.315	-0.195	0.184	-0.0872	0.689	-0.013	0.136	-0.0374
TAGCCCAGGTCATGCGGGCCAGTATAGTGTCGGC	4.35	3.42	0.136	1.9	-0.0451	3.8	2.55	2.55	0.267	1.35
CCTACTGGGCCAAAGGTCATTGATTCCAATGCTC	4.82	5.3	4.17	4.72	0.913	6.33	12	10.5	10.7	11.4
